We go through 66 molecules from ChEMBL document CHEMBL3988442, “University of Dundee, Small-Polar-MMV Screening Library” (2021).

The whole screen tested about 48,000 compounds, of which about 13,000 (27%) showed an effect of 50% or more. This is one part of the list.

In this assay the test system is Wolbachia pipientis. The experiment in a line: Anti-Wolbachia Cell-Based Screen. It is filed as functional. Also noted: scale not given: in the data most compounds retested in dose-response had high values. The settings on record: 5 µM.
For `CCOCCn1nc(C)cc1C(=O)N1CC[C@](C)(O)[C@H](C)C1`, the “Percent Effect” value stood at -22.18%.

Take `Cc1nc(-c2ccccc2C)n(CC(=O)NC2CCCC2)n1`: the “Percent Effect” value was 83.22%.

With `c1csc(CCNC2CCc3ncnn3C2)c1` (stereo unspecified), the “Percent Effect” value is -10.08%.

With `O=C(NCC1CC1)C1CCC2(CCN(C(=O)c3cnccn3)CC2)O1` (stereo unspecified), the “Percent Effect” value is listed as 100.2%.

For the molecule `CCOC(=O)C1(CCOC)CCN(Cc2nccn2CC)CC1`, the “Percent Effect” value is recorded as -7.374%.

Regarding `Cc1nn(C)cc1-c1cc(C(F)(F)F)n(CCCN)n1`, the “Percent Effect” value amounted to 117.1%.

Take `Cc1nc(-c2ccccc2)n(CC(=O)NC(C2CC2)C2CC2)n1`: the “Percent Effect” value is recorded as -13.82%.

Consider `O=c1[nH]nc(-c2cccs2)c2sc(N3CCOCC3)nc12`, for which the “Percent Effect” value was -14.46%.

As to `O=C1OCCN1CCOc1nc(-c2ccccc2Cl)no1`, the “Percent Effect” value was -11.04%.

As for `O=C(CCc1ccccc1)N1CCn2cc(CN3CCCC3)nc2C1`, the “Percent Effect” value was 5.739%.

As to `CCCNC(=O)CN(C)C1CCN(c2ccc(Cl)cc2)CC1`, the “Percent Effect” value came to -1.782%.

For the molecule `COc1cc2c(cc1OC)CN(C(=O)NCC1CCCO1)CC2` (stereo unspecified), the “Percent Effect” value came out at 106.4%.

As for `CC1CN(C(=O)c2sccc2Br)CCO1` (stereo unspecified), the “Percent Effect” value is listed as 5.426%.

Regarding `CN(C)C(=O)CSc1nnc(CCNC(=O)OC(C)(C)C)o1`, the “Percent Effect” value came to 15.65%.

For `CNc1cncc(C2CCCN2C(=O)c2ccc3nc(C)[nH]c3c2)n1` (stereo unspecified), the “Percent Effect” value stood at 94.32%.

For `CCCn1ncc(CN(Cc2cccnc2)Cc2ccsc2)c1C`, the “Percent Effect” value is reported as -8.215%.

As for `Cc1csc(C(=O)N2CCCC(c3[nH]ncc3S(C)(=O)=O)C2)c1` (stereo unspecified), the “Percent Effect” value was found to be 97.17%.

Consider `COc1cccc(-n2nnc(C(=O)N3CCN(C)CC3C)c2C)c1` (stereo unspecified), for which the “Percent Effect” value is recorded as 13.25%.

Turning to `CCOCc1ccc(NC(=O)C(C)C)cc1`, the “Percent Effect” value was 2.83%.

Turning to `CCC(NC(=O)c1ccc(OC)nn1)c1nc(C(F)(F)F)cs1` (stereo unspecified), the “Percent Effect” value is recorded as -7.754%.

For the molecule `O=C1O[C@@H]2CN(C3CCOCC3)C[C@@H]2N1CCc1cccc(Cl)c1`, the “Percent Effect” value was -15.11%.

Turning to `c1cn(CC2CC2)c(C2CCN(CCC3CCOC3)CC2)n1` (stereo unspecified), the “Percent Effect” value was -2.095%.

Consider `O=C(O)c1cnc2c(cnn2C2CCCC2)c1`, for which the “Percent Effect” value was -9.214%.

As to `CC(C)[C@H]1CN(c2ccncc2)C[C@@H]1NS(=O)(=O)N(C)C`, the “Percent Effect” value came to 113.1%.

In the case of `COc1cc(N2CC[C@@H]3O[C@H](C(=O)N(C)C)C[C@@H]32)ncn1.O=C(O)C(F)(F)F`, the “Percent Effect” value is 99.56%.

Regarding `Cc1ccc(CN2CCC3(CC(C(=O)NCC4CC4)=NO3)C2)s1` (stereo unspecified), the “Percent Effect” value is given as -2.379%.

In the case of `Cc1noc(C)c1CN1CCC2(CCN(Cc3cccc(F)c3)CC2)C1.O=C(O)C(F)(F)F.O=C(O)C(F)(F)F`, the “Percent Effect” value stood at 108.5%.

On to `COc1ccccc1CN(Cc1nc(C)no1)C1CC1`, for which the “Percent Effect” value came to 102.6%.

Take `Cc1ccc(C)c(NC(=O)Cc2c(C)nc3c(c2C)c(=O)[nH]n3C)c1`: the “Percent Effect” value was 0.2479%.

Regarding `C[C@@H]1CN(S(=O)(=O)c2ccc(F)cc2F)C[C@]1(C)O`, the “Percent Effect” value is 4.198%.

Regarding `Cc1nc(CN2CCCC(c3cc(C(N)=O)[nH]n3)C2)oc1C` (stereo unspecified), the “Percent Effect” value is reported as 110.2%.

As to `Cc1nccnc1CN1CCC2(CCCN(C3CCOCC3)C2=O)C1` (stereo unspecified), the “Percent Effect” value stood at 1.539%.

As to `Cc1nc(N2CCOCC2)nc2c1CCN(Cc1cccnc1)CC2.O=C(O)C(F)(F)F`, the “Percent Effect” value is recorded as -14.62%.

`COc1ccc(F)c(NCc2cnn(C3CCS(=O)(=O)C3)c2)c1` (stereo unspecified): the “Percent Effect” value is 7.936%.

Consider `O=C(c1cccc(F)c1)N(CCCO)S(=O)(=O)c1cccs1`, for which the “Percent Effect” value was -5.785%.

For the molecule `CCN1CCN(Cc2coc(-c3cccc(F)c3)n2)CC1`, the “Percent Effect” value is recorded as 3.559%.

`CC(C)Nc1nc2c(cc1C(=O)NCC1CC1)CCNCC2.O=C(O)C(F)(F)F.O=C(O)C(F)(F)F`: the “Percent Effect” value is -11.9%.

Take `CCN(CC1CCCO1)S(=O)(=O)N1CCCCCC1` (stereo unspecified): the “Percent Effect” value was found to be 99.13%.

With `CN1Cc2c(C(=O)N3CCOCC3)ncn2-c2ccccc2S1(=O)=O`, the “Percent Effect” value is -2.827%.

For the molecule `COc1ccc(-c2cc(C[C@@H]3C[C@H](N(C)C)C3(C)C)no2)cc1`, the “Percent Effect” value stood at 1.876%.

As to `CCn1cnnc1CNC(=O)c1ccc(Cl)cc1F`, the “Percent Effect” value is reported as 9.197%.

As for `CC(C)C(=O)N1CCC(c2nc3ccccn3c2NC(C)(C)C)CC1`, the “Percent Effect” value was found to be 120.3%.

`COc1ccc(-n2ncc(C(C)NC3CCSCC3)c2C)cc1` (stereo unspecified): the “Percent Effect” value is -4.294%.

Regarding `CS(=O)(=O)N1C[C@@H](C(=O)Nc2cnccn2)C[C@H]2OCC[C@H]21`, the “Percent Effect” value was found to be -10.64%.

On to `CNc1ncccc1CN1CCN(C)CC(C(=O)N(C)C)C1` (stereo unspecified), for which the “Percent Effect” value was 106.5%.

As to `Cc1cc(CS(=O)(=O)NC2CCCc3ccccc32)on1` (stereo unspecified), the “Percent Effect” value was -2.074%.

With `FC(F)(F)c1nc(NC2CCCC2)c2ccccc2n1`, the “Percent Effect” value is given as 1.763%.

Regarding `Cc1nc(CSCCC(=O)NCc2ccncc2)cs1`, the “Percent Effect” value stood at 95.93%.

For `O=C(CNCCn1cccn1)NCC1(c2ccccc2)CCOCC1`, the “Percent Effect” value was 92.49%.

As to `O=C(O)c1ccn(-c2ccccc2NS(=O)(=O)c2ccccc2)n1`, the “Percent Effect” value is 2.8%.

On to `COC[C@@H]1CN(C)C(=O)[C@@H]2CCN(Cc3ccco3)CC[C@H]12`, for which the “Percent Effect” value is -1.368%.

Consider `CCN1CCC2(CC1)CC(NC(=O)NC)c1cc(C)ccc12.O=C(O)C(F)(F)F` (stereo unspecified), for which the “Percent Effect” value is reported as -18.25%.

With `CN(C)[C@@H]1CN(C(=O)c2ccc(C#N)cc2)[C@@H]2CCCO[C@H]12.O=C(O)C(F)(F)F`, the “Percent Effect” value was 5.598%.

Consider `O=c1cc(-c2ccncc2)nc(-c2ccc(CN3CC[C@@H](O)C3)cc2)[nH]1`, for which the “Percent Effect” value is 1.525%.

As to `CN(C)C(CNC(=O)c1ncoc1-c1ccccc1)c1ccsc1` (stereo unspecified), the “Percent Effect” value came to -4.122%.

With `CC(C)(C)c1coc([C@@H]2COCCN2CC2CC2)n1`, the “Percent Effect” value was -8.42%.

Regarding `Cc1nc(NCC2CCOCC2)cc(C2CCN2S(C)(=O)=O)n1` (stereo unspecified), the “Percent Effect” value is 108.2%.

Regarding `CC(C)c1nnc2n1CCN(C(C)c1nnc(-c3cccs3)o1)C2` (stereo unspecified), the “Percent Effect” value is listed as -12.3%.

Turning to `CCNC(=O)[C@@H]1C[C@@H](N)CN1Cc1ccc2cccc(Cl)c2n1`, the “Percent Effect” value is -2.31%.

In the case of `CCN(CC)S(=O)(=O)c1ccc(C(F)(F)F)cc1C#N`, the “Percent Effect” value was found to be -8.635%.

Consider `Cc1nc(CNC(=O)NCc2ccc(OCC3CC3)nc2)cs1`, for which the “Percent Effect” value turned out to be -6.746%.

For `Cc1cc(=O)n(C)cc1NC(=O)Cc1ccc(C(F)(F)F)cc1`, the “Percent Effect” value is on record as -20.5%.

For `CCc1nc(C2CCCN2CC(=O)Nc2sc(C)c(C)c2C)no1` (stereo unspecified), the “Percent Effect” value is given as -4.711%.

As to `O=C1COC2(CCN(C(=O)c3cnccn3)CC2)CN1CC1CC1`, the “Percent Effect” value is -3.882%.

As to `Cc1ccc(F)cc1NS(=O)(=O)c1cc2c(c(C(=O)O)c1)OCCO2`, the “Percent Effect” value stood at 117.8%.

Regarding `COCc1nc(C(=O)N2CCCC2Cn2cc(C)cn2)cs1` (stereo unspecified), the “Percent Effect” value was determined as 115.1%.
